Experimental data as given in the supplement of paper PMC10646978.
± gives the standard deviation.

Tests used:
Conditions in all cases: modulator concentration 10 µM
[1] = test system: RAW-Dual (murine macrophage reporter line); experiment: NF-kB reporter (SEAP) activity fold change vs agonist alone; higher = enhanced NF-kB activity
In short: (§1)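 RAW-Dual murine macrophage reporter cells were plated at 50 000 per well in 384-well plates, pin-transferred compound to 10 μM final, and pre-incubated for 1 hour at 37 °C before a PRR agonist was added and the cells incubated overnight. NF-κB activity was read from supernatant SEAP with QUANTI-Blue at 620 nm absorbance, and IRF activity from Lucia luciferase with QUANTI-Luc by luminescence. Each signal was expressed as fold change by dividing by the mean agonist-only control on the same plate. Two replicate plates were averaged, with errors obtained by propagation.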

[2] = test system: RAW-Dual (murine macrophage reporter line); experiment: IRF reporter (Lucia luciferase) activity fold change vs agonist alone; higher = enhanced IRF activity
In short: as §1

[3] = test system: RAW-Dual (murine macrophage reporter line); experiment: viability score (confluency relative to resting cells, overnight) (fraction); higher = more viable, active = viable (0.7 or more)
In short: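 Confluency was the readout: RAW-Dual macrophages were imaged with IncuCyte after an overnight exposure to compound at 10 μM final. IncuCyte software produced two masks over all imaged wells. The viability score expresses confluency against resting cells, and both masks had to exceed 70% of resting cells for a compound to meet the cutoff.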

[4] = agonist: CpG ODN 1826 0.5 ug/mL

| Structure (SMILES) | NF-kB reporter [1, 4] | NF-kB reporter ([1]; agonist: LPS 0.1 ug/mL) | NF-kB reporter ([1]; agonist: MPLA […]) | IRF reporter ([2]; agonist: 3'3'-cGAMP 10 ug/mL) | IRF reporter ([2]; agonist: LPS 0.1 ug/mL) | IRF reporter ([2]; agonist: MPLA […]) | viability score [3] |
| --- | --- | --- | --- | --- | --- | --- | --- |
| Cc1cc(OCCCOc2cccc3cccnc23)ccc1Cl | 0.752 ± 0.06 | 1.02 ± 0.058 | 0.864 ± 0.052 | 0.998 ± 0.025 | 1.14 ± 0.18 | 1.03 ± 0.27 | 1 (active) |
| Cc1ccc(S(=O)(=O)n2cnc3ccccc32)cc1C | 0.594 ± 0.066 | 1.11 ± 0.065 | 1.07 ± 0.064 | 1.12 ± 0.042 | 1.37 ± 0.12 | 1.06 ± 0.07 | 0.988 (active) |
| CCc1ccc2ncc(C#N)c(Nc3cc(OC)c(OC)c(OC)c3)c2c1.Cl | 1.37 ± 0.071 | 1.24 ± 0.17 | 0.931 ± 0.066 | 0.712 ± 0.038 | 0.607 ± 0.078 | 0.725 ± 0.17 | 0.903 (active) |
| Cc1cc(C(O)CNC(=O)c2ccc(C(F)(F)F)nc2)c(C)o1 (centres undefined) | 1.25 ± 0.083 | 1.05 ± 0.085 | 1.01 ± 0.029 | 0.965 ± 0.049 | 1.04 ± 0.053 | 1.16 ± 0.11 | 1 (active) |
| CCN(CC)CC#CCOC(=O)C(O)(c1ccccc1)C1CCCCC1.Cl (centres undefined) | 0.873 ± 0.057 | 1.01 ± 0.11 | 1.05 ± 0.084 | 0.998 ± 0.047 | 1.12 ± 0.2 | 1.19 ± 0.29 | 1.02 (active) |
| Cn1c(=O)c2c(ncn2CC(=O)O)n(C)c1=O [Prestw-1507] | 0.918 ± 0.25 | 1.19 ± 0.12 | 1.04 ± 0.086 | 0.945 ± 0.053 | 0.96 ± 0.099 | 1.17 ± 0.15 | 0.992 (active) |
| CC1=NN(c2ccc(C)cc2)C(=O)C1=Cc1c(C)nn(-c2ccc(C)cc2C)c1O | 1.03 ± 0.08 | 0.922 ± 0.089 | 1.02 ± 0.096 | 0.986 ± 0.046 | 1.21 ± 0.2 | 1.26 ± 0.19 | 1.03 (active) |
| O=S(=O)(Oc1cccc2ccccc12)c1ccc(F)cc1 | 0.832 ± 0.1 | 0.926 ± 0.096 | 1.12 ± 0.1 | 0.789 ± 0.036 | 1.06 ± 0.064 | 1.12 ± 0.096 | 0.999 (active) |
| Cc1ccc2sc(NC(=O)c3cccc(N4C(=O)CCC4=O)c3)nc2c1C | 0.946 ± 0.097 | 0.877 ± 0.074 | 1.11 ± 0.12 | 0.939 ± 0.03 | 1.39 ± 0.19 | 1.57 ± 0.21 | 1.02 (active) |
| CC(/C=C1\SC(=S)N(CC(=O)O)C1=O)=C\c1ccccc1 | 0.7 ± 0.036 | 0.822 ± 0.093 | 1.05 ± 0.094 | 0.977 ± 0.048 | 1.4 ± 0.29 | 1.66 ± 0.52 | 0.962 (active) |
| CCN(CC)c1ccc(C=NNC(=O)c2ccccc2)c(O)c1 | 2.34 ± 0.38 | 2.11 ± 0.16 | 4.3 ± 0.34 | 0.0729 ± 0.013 | 2.18 ± 0.29 | 2.36 ± 0.42 | 0.814 (active) |
| CN(C)c1ccc(C=NN2C(=O)c3cccc4cccc(c34)C2=O)cc1 | 1 ± 0.21 | 1.1 ± 0.092 | 0.964 ± 0.11 | 1 ± 0.032 | 1.28 ± 0.23 | 1.36 ± 0.17 | 1 (active) |
| COc1ccc2ccccc2c1C=C1SC(=S)N(CC(=O)O)C1=O | 1.05 ± 0.081 | 1 ± 0.12 | 1 ± 0.099 | 0.988 ± 0.053 | 1.34 ± 0.27 | 1.52 ± 0.4 | 1.04 (active) |
| CC1(C)CC(=O)C=C(Nc2ccc(Br)c(Cl)c2)C1 | 0.734 ± 0.066 | 0.962 ± 0.067 | 0.839 ± 0.083 | 1.14 ± 0.06 | 1.08 ± 0.066 | 1.08 ± 0.12 | 1.02 (active) |
| CNCCC(Oc1ccc(C(F)(F)F)cc1)c1ccccc1.Cl (centres undefined) | 0.766 ± 0.072 | 0.848 ± 0.087 | 1.33 ± 0.19 | 1.04 ± 0.13 | 0.972 ± 0.056 | 0.9 ± 0.19 | 0.379 (inactive) |
| Cc1c(F)cc(C(=O)NC2CC2)cc1-c1ccc(C(=O)NCC(C)(C)C)cn1 | 0.825 ± 0.21 | 0.994 ± 0.05 | 1.01 ± 0.071 | 1.1 ± 0.043 | 0.808 ± 0.18 | 0.932 ± 0.088 | 1 (active) |
| CC(C)(C)n1cnc2cc(N=Cc3ccc(Cl)cc3)ccc21 | 1.21 ± 0.14 | 1.01 ± 0.12 | 1.4 ± 0.055 | 0.888 ± 0.059 | 0.805 ± 0.048 | 0.996 ± 0.1 | 1 (active) |
| O=C1CN(C(=O)c2cc3ccccc3o2)c2ccccc2N1 | 1.1 ± 0.35 | 1.01 ± 0.052 | 1.21 ± 0.1 | 0.992 ± 0.035 | 1.03 ± 0.14 | 1.1 ± 0.14 | 0.998 (active) |
| Cc1cccc(CN2CCN(C(c3ccccc3)c3ccc(Cl)cc3)CC2)c1.Cl.Cl (centres undefined) | 0.289 ± 0.013 | 0.913 ± 0.1 | 1.44 ± 0.082 | 1.35 ± 0.068 | 1.28 ± 0.27 | 1.27 ± 0.35 | 0.272 (inactive) |
| O=C(CCCc1ccccc1)NCC1(O)CCCC1 | 0.858 ± 0.079 | 0.968 ± 0.078 | 0.867 ± 0.049 | 0.968 ± 0.05 | 0.977 ± 0.061 | 0.917 ± 0.23 | 1.01 (active) |
| O=C(OCCO)c1cc(Cl)c(C(=O)OCCO)cc1Cl | 0.979 ± 0.062 | 1 ± 0.065 | 0.936 ± 0.079 | 0.987 ± 0.034 | 1.49 ± 0.1 | 1.23 ± 0.11 | 1 (active) |
| CCCCN(CCCC)S(=O)(=O)c1ccc(N2CCCC2=O)c([N+](=O)[O-])c1 | 1.02 ± 0.12 | 1.07 ± 0.071 | 1 ± 0.062 | 0.975 ± 0.15 | 1.1 ± 0.13 | 1.13 ± 0.27 | 1 (active) |
| COc1ccc(C2=NN(C(=O)c3ccc(Br)cc3)C(c3nc4ccccc4[nH]3)C2)cc1 (centres undefined) | 0.994 ± 0.087 | 1.1 ± 0.12 | 0.867 ± 0.07 | 0.92 ± 0.049 | 1.16 ± 0.092 | 1.1 ± 0.34 | 0.986 (active) |
| O=C(c1ccc(I)cc1)N(C1CCCCC1)C1CCCCC1 | 0.976 ± 0.1 | 1.03 ± 0.099 | 1.09 ± 0.056 | 0.832 ± 0.044 | 1.02 ± 0.13 | 1.18 ± 0.3 | 0.997 (active) |
| Cc1ccc(NC(=O)CSc2nc3ccccc3[nH]2)cc1.Cl | 1.28 ± 0.37 | 1.15 ± 0.1 | 1.02 ± 0.068 | 0.764 ± 0.036 | 1.19 ± 0.13 | 1.42 ± 0.16 | 0.388 (inactive) |
| CCCCCCCCc1ccc(CCC(N)(CO)CO)cc1.Cl | 0.687 ± 0.18 | 0.685 ± 0.047 | 1.55 ± 0.2 | 0.172 ± 0.019 | 0.673 ± 0.072 | 0.615 ± 0.15 | 0.513 (inactive) |
| CC(O)c1cn(-c2cccc(C(F)(F)F)c2)nn1 (centres undefined) | 1.05 ± 0.35 | 1.16 ± 0.072 | 1.04 ± 0.078 | 0.861 ± 0.038 | 1.15 ± 0.12 | 1.23 ± 0.17 | 1 (active) |
